Bioassay records deposited in PubChem BioAssay by National Center for Advancing Translational Sciences (NCATS).
Nrf2 inh = inhibitors of Nrf2 signaling; A549 ARE-Fluc reporter, luciferase luminescence, 18-24 h; Potency, µM (highest dose often 46 µM), usual class: inhibitors; actives 2.1% (n = 360,000); also: nearly all actives have a fitted effect of over 60% in size
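Nrf2 activity is the BugLite luminescence, read 15 min after reagent at room temperature, following CellTiter-Fluor cytotoxicity readout (30 min, 37C). Compound titrations were applied for 18-24 h to 5000 A549 ARE_Fluc cells/well in 5% FBS OPTI-MEM.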
Pin1 inhibitor = inhibitors of human Pin1 | Pin1 FP peptide displacement, HiFluor488, 10 min | Potency, µM (series often up to 115 µM), most hits filed as inhibitors | actives 0.009% (n = 390,000); active = well fitted inhibition curve with a large enough effect in the polarisation, with a control signal flat, not every such curve was filed as active; inconclusive = small, poorly fitted or top-dose-only effect, or effect the other way, or a change in a side signal; inactive = no such curve, though single readings can be large or run the other way; the % refers to the polarisation
Target sequence (Q13526 whole entry, looked up): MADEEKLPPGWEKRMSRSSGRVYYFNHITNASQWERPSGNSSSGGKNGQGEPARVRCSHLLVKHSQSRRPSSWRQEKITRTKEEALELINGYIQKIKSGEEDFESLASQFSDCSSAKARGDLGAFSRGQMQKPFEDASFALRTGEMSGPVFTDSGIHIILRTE
A549 tox = A549 cytotoxicity, counter-screen for Nrf2 inhibitors. A549 ARE-Fluc cells, CellTiter-Fluor viability, 18-24 h. AID 504648. Potency, µM (doses to about 46 µM), most hits filed as inhibitors. actives 0.16% (n = 390,000)
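A549 ARE-Fluc cells in 5% FBS OPTI-MEM, 5000 cells/well, rested 2 h then exposed to compounds in concentration-response for 18-24 h at 37 °C. Viability by CellTiter-Fluor fluorescence (Ex 405/Em 525) after 30 min; luciferase luminescence (BugLite, 15 min, RT) read afterwards.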
Nrf2 activator = Nrf2 pathway activation. actives 0.31% (n = 410,000). Potency, µM (doses to about 46.1 µM), usual class: activators. AID 624171. AREc32 ARE-luciferase reporter (MCF7-derived line), luminescence, 24 h; also: nearly all actives have a fitted effect of over 65% in size
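AREc32 cells carrying an ARE-driven firefly luciferase, 1000 cells/well in OPTI-MEM with 5% FBS, dosed after overnight attachment and incubated 24 hr at 37 deg C. Steady-Glo luminescence read after 30 min at RT.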
Hits are given with their value; n = inactive; u = inconclusive; x = no result shown; ! = repeats disagree; [ ] = remark or other dose. Compounds with a hit are over-represented: about 2.2% of the library has one in this group of screens. Unless noted, calls follow the shape of the dose curve; as a rule, active = well fitted curve in the direction sought with a large enough effect; inconclusive = small, poorly fitted or top-dose-only effect, or another doubt; inactive = no such curve, though single readings can be large; an effect the other way counts as inactive or inconclusive.

SMILES	Nrf2 inh	Pin1 inhibitor	A549 tox	Nrf2 activator
O=C(CSc1ncnc2ccccc12)NCc1ccco1	n	n	n	n
COc1ccc(/C=N/NC(=O)c2cc3cc(OC)c(OC)cc3[nH]2)cc1	20.6µM	n	n	n
CC(=C\c1ccccc1)/C=C1/SC(=S)N(CCCC(=O)O)C1=O	n	x	n	n
COc1ccc(-c2c(C)nn3c(N4CCN(Cc5ccccc5)CC4)cc(C)nc23)cc1OC	n	n	n	n
COc1ccccc1N(CC(=O)NC1CC2CCC1C2)S(=O)(=O)c1ccc(C)cc1 (stereo not drawn)	18.4µM	n	n	n
CC1(C)c2ssc(=S)c2-c2ccccc2N1C(=O)CSC1=NCCS1	15µM	n	n	n
CC[n+]1c(/C=C2\C=C(C)CC(C)(C)C2)sc2ccccc21	16.4µM	n	n[1.84 µM]	u
CCCCCCOc1ccc(/C(C)=N/NC2=NCCN2)cc1[N+](=O)[O-]	n	n	n	n
Cc1ccc([N+](=O)[O-])cc1-c1[nH]c(-c2ccc(O)c(O)c2)nc1-c1ccccc1	21µM	n	u	n
CC(=O)N1CCc2cc(S(=O)(=O)Nc3cccc(C(F)(F)F)c3)ccc21	9.2µM	u	n	n
CCOC(=O)CSc1nc2cc(OC)c(OC)cc2cc1C#N	n	n	n	x
COc1ccc2[nH]c(=O)c(CN(Cc3cccs3)S(=O)(=O)c3c(C)ccc4nsnc34)cc2c1	9.2µM	n	x	n
O=C(Cc1ccc(S(=O)(=O)N2CCOCC2)s1)Nc1ccc(S(=O)(=O)N2CCCCC2)cc1	21µM	u	n	n
O=C(CSc1nnc(-c2cccnc2)o1)c1cc2ccccc2oc1=O	x	n	n	7.1µM
Cc1ccc2cc(CCNS(=O)(=O)c3ccc(Br)cc3)c(=O)[nH]c2c1C	23.1µM	n	n	n
O=C(CSc1nc(=O)n(CCN2CCOCC2)c2c1CCC2)Nc1ccc(OC(F)(F)F)cc1	18µM	n	n	n
Clc1ccccc1-c1ncc(-c2ccccc2)o1	u	n	n	10µM
CCOc1ccccc1NC(=O)c1cnc2n(c1=O)CCS2	n	n	n	n
CCOC(=O)c1c(C)[nH]c(C)c1S(=O)(=O)N1CCC(C(=O)NCc2ccc(F)cc2)CC1	u	n	n	n
O=C1C=C(Nc2ccccc2)c2ccccc2C1=O	21µM	n	u	n
O=C(CCS(=O)(=O)c1ccc(Br)s1)Nc1cc(C(F)(F)F)cc(C(F)(F)F)c1	23µM	u	u	n
CC1(C)CCC(=NNC(N)=S)CC1	n	n	n	n
COc1ccc(-c2ccc(C)cc2)cc1[C@H]1[C@@H]2C=CCC[C@@]2(C)C(=O)N1Cc1ccccc1	u	n	n	n
CCc1ccccc1NC(=O)CSc1nncn2c1cc1oc(C)cc12	n	n	n	n
CNC(=S)N1CCN(c2nc(-c3ccc(Cl)cc3)cs2)CC1	18µM	n	n	n
SMILES	Nrf2 inh	Pin1 inhibitor	A549 tox	Nrf2 activator
Cc1ccc(CC(=O)N2CCN(c3cccc(C(F)(F)F)c3)CC2)cc1	n	n	n	n
Cc1cccc(Oc2cc(NC(=O)c3ccccc3)cc([N+](=O)[O-])c2)c1	13µM	n	u	n
CC(=O)c1c(C(C)=O)c(C)n(-c2nc(-c3ccc(Br)cc3)c(C)s2)c1C	26µM	n	u	n
CCCCn1c(=O)[nH]c(=O)c2c1nc(-c1ccc(-c3ccc(F)cc3)o1)n2C	n	n	n	n
O=C(Nc1ccccc1)c1ccccc1NS(=O)(=O)c1ccc(Cl)s1	18µM	n	u	n
O=C(NCC1CCCO1)c1c[nH]c2ccc(S(=O)(=O)Nc3cccc(C(F)(F)F)c3)cc2c1=O (stereo not drawn)	x	n	n	n
CCOC(=O)c1c(NC(=O)CSc2cn(CCNC(=O)c3c(F)cccc3F)c3ccccc23)sc2c1CCCC2	n	n	n	n
CN(C)c1cc[n+](CC(=O)Nc2ccc(OC(F)F)cc2)cc1	23µM	n	n	n
O=[N+]([O-])c1cccc(-c2noc(-c3ccco3)n2)c1	u	n	n	7.08µM
CC(=O)N1CCN(S(=O)(=O)c2cccc(C(=O)OCc3ccc(C(C)(C)C)cc3)c2)CC1	23.1µM	n	n	n
COc1ccc(-c2ccc3ncnc(NCCc4cnc[nH]4)c3c2)cc1OC	n	n	u	x
CCN(CC)C(=O)c1nn(-c2ccccc2)c2c1C1CCC2(C)C1(C)C (stereo not drawn)	16µM	n	n	n
CCOC(=O)c1c(Nc2ccc(C)cc2)nnc(-c2ccccc2)c1-c1ccccc1	18µM	n	n	n
CCn1c(=O)n(-c2ccc(C)c(F)c2)c(=O)c2sc3ccccc3c21	n	n	n	n
COc1cc(-c2nc(C(=O)NC3CCCCC3)cc3c2[nH]c2ccccc23)cc(OC)c1OC	9.2µM	n	n	n
Clc1ccccc1-c1nnc(COc2ccccc2)o1	u	n	n	n
CCOc1ccc(OCC)c(NC(=O)CSc2nc3c(c(=O)n(C)c(=O)n3C)n2C(C)C)c1	16µM	n	n	n
CCN(CC)C(=O)c1nn(Cc2ccccc2)c(=O)c2ccccc12	u	n	n	n
CC(=O)c1c(C)oc2ccc(N(C(C)=O)S(=O)(=O)c3cccc4cccnc34)cc12	18µM	n	n	n
COc1ccc(-c2cc(C(F)(F)F)nc(SCC(=O)Nc3ccc(C(C)=O)cc3)n2)cc1	23µM	n	n	n
Cc1cc(C(=O)CSc2nnc(-c3cccs3)o2)c(C)n1-c1ccccc1	21µM	n	n	n
CN(CC(=O)Nc1ccc(Cl)c(C(F)(F)F)c1)C(=O)c1ccc(S(=O)(=O)N2CCOCC2)cc1	u	n	n	n
COc1ccc(Cn2c(SCc3cc(C)ccc3C)nc3cc(OC)c(OC)cc3c2=N)cc1	23.1µM	n	18.4µM	n
Cn1c(C(=O)N2CCCC(C(=O)N3CCN(c4ccccc4)CC3)C2)cc2sccc21 (stereo not drawn)	n	n	n	n
CC(C)C(=O)Nc1cccc(S(=O)(=O)c2cccc(NC(=O)C(C)C)c2)c1	21µM	n	n	n
SMILES	Nrf2 inh	Pin1 inhibitor	A549 tox	Nrf2 activator
COc1ccc(-c2nn3c(-c4cc(C)[nH]n4)nnc3s2)cc1	n	n	n	x
COc1ccc(CNC(=O)c2ccc(Cn3c(=O)c4cccn4c4cccnc43)cc2)c(OC)c1	n	n	n	n
CC(C)(C)OC(=O)CC[C@@H](C(=O)NCCCCCCCCCCC(=O)N1CCN(C(=O)OC(C)(C)C)CC1)n1cc(CCCCCNC(=O)OC(C)(C)C)nn1	u	n	n	n
O=C(NC(=S)N(CCc1ccccc1)CCc1ccccc1)c1ccco1	18µM	n	n	u
COc1ccc(Nc2ccc(S(=O)(=O)N3CCCCC3)cc2[N+](=O)[O-])cc1Cl	u	n	n	n
NC(=S)n1[nH]c(-c2ccc([N+](=O)[O-])cc2)c(N=Nc2ccccc2[N+](=O)[O-])c1=O	n	u	n	n
COCCCN1C(=O)c2[nH]nc(-c3ccccc3O)c2C1c1ccc(OCc2ccccc2)cc1 (stereo not drawn)	26µM	n	u	n
CC(=O)NN1C(=O)/C(=C\c2ccc(Br)o2)SC1=S	n	n	n	16µM
